Most compounds without a hit are left out; they make up all but 4.1% or so of the library.
ssDAF-12 act: S. stercoralis DAF-12 nuclear receptor activators, primary screen, cell-based, luminescence, HEK293, GRIP1 co-expression, lit1-tk-luc; Nuclear hormone receptor DAF-12 (Strongyloides stercoralis); HEK293 ssDAF-12/GRIP1 lit1-tk-luc reporter; % of 3 µM dafachronic acid response; activation, % at 6.8 µM; 370,000 compounds, 1% hits; AID 652126, 2013;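 active = activation above the mean over all tested compounds plus 3 SD, cut at about 0.9% in these data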;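 also: 0% = DMSO-only wells and 100% = 3 µM delta7-dafachronic acid wells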
hgDAF12 agonist: H. glycines DAF-12 receptor agonists, primary screen, cell-based, luminescence, HEK293, GAL4 fusion, UAS-luciferase; Nuclear hormone receptor DAF-12 (Heterodera glycines), GAL4 fusion; HEK293 GAL4-hgDAF12 UAS-luciferase reporter, agonist luminescence; normalized to butyrate control; activation, % at 6.8 µM; 370,000 compounds, 1.8% hits; AID 687014, 2013;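 active = activation above a cutoff set at the mean of all screened compounds plus 3 SD, cut at about 10% in these data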;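 also: 0% = DMSO wells and 100% = sodium butyrate wells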
DAX1 inh-1: DAX1 (NR0B1) inhibitors, primary screen, cell-based, HEK293, Gal4-DAX1, luciferase luminescence | inhibition, % at 6.75 µM | Nuclear receptor subfamily 0 group B member 1 (Homo sapiens), P51843 | HEK293 Gal4-DAX1 luciferase reporter | 340,000 compounds, 0.99% hits;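 active = inhibition above the mean over all tested compounds plus 3 SD, cut at about 4.2% in these data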;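 also: 0% = DAX1-transfected cells with DMSO and 100% = empty-vector control cells with DMSO; inhibition shows as a rise in luminescence from relieved DAX1 repression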
Target sequence (P51843 207-470 limits assumed): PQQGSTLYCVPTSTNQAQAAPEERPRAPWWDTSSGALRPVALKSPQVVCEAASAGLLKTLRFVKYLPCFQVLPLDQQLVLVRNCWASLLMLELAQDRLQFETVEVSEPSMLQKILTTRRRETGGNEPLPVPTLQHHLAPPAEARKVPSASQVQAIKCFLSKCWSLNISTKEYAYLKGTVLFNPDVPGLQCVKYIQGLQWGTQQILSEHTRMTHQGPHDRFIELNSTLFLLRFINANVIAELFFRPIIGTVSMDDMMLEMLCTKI
PolyA inhibitor: polyadenylation inhibitors in yeast reporter cells, primary screen, luminescence, S. cerevisiae; S. cerevisiae SKY197-pL101 polyadenylation reporter, beta-gal luminescence; efflux-impaired pdr1/pdr3 knockout yeast; score 100 = 6 SD above DMSO; activity score, % at 12 µM; 300,000 compounds, 0.02% hits; AID 1875, 2009;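 active = lowest replicate activity score at least 50, where 100 means six control SD above control mean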;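 also: yeast exposed to compound for 9 h at 30 °C; higher score means more reporter readthrough which indicates perturbed polyadenylation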
DAX1 inh-2: DAX1 (NR0B1) inhibitors on StAR promoter, primary screen, cell-based, luminescence, SF-1 (NR5A1), full-length DAX-1; HEK293T StAR-luciferase reporter, SF-1/DAX-1 repression relief; inhibition, % at 6.8 µM; 370,000 compounds, 1.1% hits;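 active = inhibition above the mean over all tested compounds plus 3 SD, cut at about 3.6% in these data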;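 also: 0% = DAX-1 cells with DMSO and 100% = cells lacking DAX-1 with DMSO; higher inhibition means more luminescence from relief of DAX-1 repression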
hcDAF-12 act: H. contortus DAF-12 nuclear receptor activators, primary screen, cell-based, luminescence, HEK293, lit1-tk-luc reporter. HEK293 hcDAF-12 lit1-tk-luc reporter; 0% DMSO, 100% Δ7-dafachronic acid. 370,000 compounds, 1.4% hits. AID 652067, 2013. activation, % at 6.8 µM;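 active = activation above the mean of all tested compounds plus 3 SD, cut at about 5.5% in these data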;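 also: 100% = response to 3 µM Δ7-dafachronic acid high control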
The depositor's hits bear a star; ? = inconclusive; / = no result given.

SMILES | ssDAF-12 act | hgDAF12 agonist | DAX1 inh-1 | PolyA inhibitor | DAX1 inh-2 | hcDAF-12 act
CC(C)CCn1c(CN2CCN(c3cccc(Cl)c3)CC2)nc2c1c(=O)n(C)c(=O)n2C | 0 | 13* | 0 | 0 | 2 | 3
CCOC(=O)C1(Cc2ccccc2C)CCCN(Cc2cn(C)nc2C)C1 (stereo not drawn) | -1 | -3 | 6.1* | 0 | 1 | 1
Cc1ccc(C(=O)N/N=C/c2ccc3c(c2)OCO3)o1 | 1.0* | 8 | 2 | -8 | 1 | 5.9*
O=C1c2ccccc2/C(=C\c2ccc(O[C@@H]3CCCCO3)cc2)N1c1ccccc1 | -1 | 11* | / | / | 1 | 2
CC(C)(C)c1ccc(/C=N/NC(=O)C2CCCC2)cc1 | 0 | 6 | 2 | / | 3 | 1
Cn1c(=O)c(C(=O)Nc2ncccc2O)c(O)c2ccccc21 | 0 | 6 | 3 | 11 | 2 | 2
Cc1cccc(-n2ncc3c(NCc4cccs4)ncnc32)c1 | 1.2* | 9 | 0 | -12 | 2 | 1
CC(C)C(=O)NNc1nc2ccccc2s1 | -1 | 9 | 0 | -3 | 1 | 6.2*
CCCOc1ccccc1N1C(=O)CC(N(O)c2ccccc2)C1=O (stereo not drawn) | -2 | 1 | 0 | 12 | -1 | 1
O=c1oc2ccccc2cc1-c1ccccc1 | 0 | 6 | 6.0* | -15 | 1 | 0
COc1ccccc1C(=O)N1CCC(Oc2cccnc2)CC1 | -1 | 2 | / | / | 0 | -3
CN(C)c1ccc(C(=O)NN2C(=O)c3ccccc3C2=O)cc1 | -1 | 11* | 0 | -7 | 0 | 0
CC(NC(=O)CN1C(=O)NC2(CCCCC2)C1=O)c1ccc(S(N)(=O)=O)cc1 (stereo not drawn) | -1 | 0 | -1 | / | 3.9* | 1
COCCNC(=O)/C(C#N)=C/c1ccc(C(=O)O)cc1 | -1 | -1 | 5.0* | -1 | 0 | -1
Cn1c(SCC(=O)NCCc2ccccc2)ncc(C(=O)Nc2ccc(F)cc2)c1=O | 0.9* | 2 | 0 | 8 | 2 | 3
CCOc1[nH]n(-c2ccccc2)c(=O)c1C=Nc1ccccc1 | -1 | 3 | 1 | 9 | -1 | -2
COC(=O)c1sc2ncccc2c1OCc1cccc(Cl)c1 | -1 | 3 | 4.2* | -22 | -2 | -2
CCc1nc2nc(C)c(NS(=O)(=O)c3ccc(CC(C)C)cc3)c(=O)n2[nH]1 | -1 | 3 | -1 | 2 | 0 | -2
CC(C)c1ccc(NC(=O)NN2CCOCC2)cc1 | 1.5* | 13* | 5.0* | ? | 4.3* | 3
On1c(-c2ccc(Cl)cc2)nc2ccccc21 | 0 | 11* | / | 9 | 2 | 3
Cc1cccc2sc(N(CCN3CCOCC3)C(=O)CCS(=O)(=O)c3ccccc3)nc12 | -1 | 2 | 1 | 8 | 1 | -1
O=C(/C=C/c1cccc(F)c1)OCC(=O)N1CCCc2ccccc21 | -1 | 2 | 0 | -18 | 2 | 1
O=C(NNC(=O)c1ccc2nc[nH]c2c1)c1ccccc1 | -2 | -1 | 0 | / | 0 | -1
O=C(CNc1ccccc1)N/N=C/c1ccc2c(c1)OCO2 | -1 | 0 | -1 | -1 | 0 | 0
CC(C)(C)SCCNC(=O)c1ccccc1 | 0 | 7 | 3 | 1 | 2 | 2
SMILES | ssDAF-12 act | hgDAF12 agonist | DAX1 inh-1 | PolyA inhibitor | DAX1 inh-2 | hcDAF-12 act
CCN(CC)C(=O)c1cc2c(=O)n3ccccc3nc2s1 | 0 | 10 | 0 | 14 | 2 | 6.5*
CCOC(=O)[C@@]12CCC3=C1N(CCC3)C(=O)[C@H](CC(=O)N1CCOCC1)C2 | -1 | -3 | / | / | -1 | -1
O=C(OCC#CCSc1nnc(-c2cccc3ccccc23)o1)c1ccc(Br)cc1 | -1 | -2 | -1 | / | 0 | -2
C=CCn1nc2ccccc2c1OC | 1 | 2 | -1 | 1 | 0 | 5
O=C(NCc1cccc(C(F)(F)F)c1)O[C@H]1CC[C@@]23CCCN2C(=O)CCC[C@H]3C1 | -2 | -1 | / | / | / | -2
COCc1cc(N2CCN(C(=O)OC(C)(C)C)C[C@H]2C)ccc1N1CCN(Cc2ccccc2)[C@@H](C)C1 | -1 | 3 | / | / | -1 | -2
CCOC(=O)Nc1ccc2c(c1)[C@]1(CC(=O)N(CC(C)C)C1c1ccccc1)C(=O)N2C (stereo partly drawn) | -1 | 3 | / | / | 0 | 1
O=C1CC(=O)N(c2cccc(F)c2)N1 | 0 | 1 | 6.0* | -4 | 0 | -1
CC1(C)CC(=O)C(C=Nc2ccccc2C(=O)O)=C(O)C1 | -2 | 3 | 0 | -5 | 0 | 3
COCc1cc(N2CCN(C(=O)OC(C)(C)C)C[C@@H]2C)ccc1N1CC[C@@H](O)C1 | -1 | 1 | / | / | -1 | -1
Cc1nc(-c2ccc(C(=O)N3CCCC3)cc2)cs1 | 0 | 11* | -1 | 10 | 4 | 3
CC(=O)Nc1ccc(S(=O)(=O)NCC2CCN(C(=O)C(=O)c3cccs3)CC2)cc1 | 0 | 1 | / | / | -1 | 0
Cc1nnc(SCC(=O)Nc2cc(-c3cc(C)c(C)cc3C)nn2-c2ccccc2)s1 | -1 | 1 | -2 | 9 | 0 | -1
N=c1oc2ccc(Cl)cc2cc1C(=O)Nc1ccc(F)cc1 | 0 | 5 | 5.5* | -8 | 1 | 4
COC(=O)c1ccc(CC(=O)c2nc3ccccc3s2)cc1 | 1.0* | 1 | -1 | 22 | 1 | 4
CCN(CC)C(=O)CC[C@H]1CC[C@]2(CCCN(C(=O)c3cccnc3)C2)O1 | -2 | 0 | / | / | 0 | 0
O=C(Nc1cnns1)Oc1ccccc1 | -1 | 0 | 0 | / | 0 | 0
COC(=O)[C@]12C[C@H](CC(=O)N3CCC(c4ccccc4)CC3)C(=O)N(Cc3ccc(Cl)cc3Cl)C1=C[C@H](C(C)(C)C)O[C@@H]2C | 1.1* | -3 | / | / | 0 | -1
COC(=O)c1sc(NC(=S)NNC(=O)c2c(Br)c(C)nn2C)c(C(=O)OC)c1C | -1 | -3 | 0 | -12 | -1 | 0
COC(=O)C1=C(C)N(Cc2cccc(C(F)(F)F)c2)C(=NCc2ccc(OC)cc2)NC1c1ccc(F)cc1 (stereo not drawn) | -1 | 2 | / | / | 1 | 0
COC(=O)[C@]12C[C@H](CC(=O)N3CCN(C(=O)C4CC4)CC3)C(=O)N(Cc3cccc4ccccc34)C1=C[C@H](COCc1ccccc1)O[C@@H]2C | -2 | -1 | / | / | -1 | -3
